{
  "source": "PubChem BioAssay AID463115",
  "about": "(University of Pittsburgh Molecular Library Screening Center, 2010)",
  "note": "The whole screen tested about 220,000 compounds, of which about 130 (0.059%) were called active. This is one part of a sample in which actives are shown more often than they occur. Values without a mark were called inactive. Rule as the data show it: active = inhibition above about 25%; inactive = the rest.",
  "data": [
    {"molecular_target": "Furin (Homo sapiens) (UniProt P09958)", "sequence (P09958 108-714 limits assumed)": "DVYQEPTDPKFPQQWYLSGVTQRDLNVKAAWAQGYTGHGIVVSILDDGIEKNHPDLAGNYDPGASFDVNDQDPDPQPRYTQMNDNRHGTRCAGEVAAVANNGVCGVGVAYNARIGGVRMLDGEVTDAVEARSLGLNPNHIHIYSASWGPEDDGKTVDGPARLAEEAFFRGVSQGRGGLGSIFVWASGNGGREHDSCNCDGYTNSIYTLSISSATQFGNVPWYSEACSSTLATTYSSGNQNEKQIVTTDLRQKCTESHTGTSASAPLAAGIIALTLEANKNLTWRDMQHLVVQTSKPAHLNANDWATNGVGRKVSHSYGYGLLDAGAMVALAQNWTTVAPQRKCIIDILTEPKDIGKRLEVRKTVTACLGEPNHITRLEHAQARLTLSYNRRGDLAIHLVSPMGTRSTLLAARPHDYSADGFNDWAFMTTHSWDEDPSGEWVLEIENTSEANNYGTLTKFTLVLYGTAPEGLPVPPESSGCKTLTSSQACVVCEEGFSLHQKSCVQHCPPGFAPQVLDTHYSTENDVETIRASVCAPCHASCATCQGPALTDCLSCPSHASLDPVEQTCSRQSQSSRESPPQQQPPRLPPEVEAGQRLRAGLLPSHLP", "experiment": "furin protease activity blockers – biochemical, fluorescence intensity, primary screen (AID 463115)", "details": "purified furin, fluorogenic substrate cleavage, hits give high values; at 30 µM unless noted", "values": [
      {"smiles": "Cc1cc(C)n(-c2nnc(C)n2NC(=O)c2cccc(Cl)c2)n1", "inhibition": "-15.9% [at 20 µM]"},
      {"smiles": "Oc1ccccc1N1CCN(C(=S)NCc2ccccc2)CC1", "inhibition": "-19.1%"},
      {"smiles": "CC1=CC=CN2C1=NC(=O)CC2(C)C(=O)N(CC(=O)NC1CCCC1)c1ccccc1C", "note": "(stereo unspecified)", "inhibition": "-22.6%"},
      {"smiles": "CC1=C(C)CC(C(=O)NC(C)CCc2ccccc2)C(C(=O)O)C1", "note": "(stereo unspecified)", "inhibition": "-15%"},
      {"smiles": "CCC(C)(C)NC(=O)C(c1cccc(OC)c1OC)N(CC(C)C)C(=O)CCC(=O)Nc1cc(C)on1", "note": "(stereo unspecified)", "inhibition": "-14.8%"},
      {"smiles": "COc1ccc2c(CC(=O)OCC(=O)Nc3ccccc3[N+](=O)[O-])coc2c1", "inhibition": "-10.8%"},
      {"smiles": "C=C(C)C(=O)O[C@H]1C/C(C)=C\\C(=O)/C=C(\\C)[C@H](O)[C@@H]2OC(=O)C(=C)[C@@H]21", "inhibition": "-5.36%"},
      {"smiles": "Nc1c(NCCc2ccccc2)c2ccccc2oc1=O", "inhibition": "-0.514%"},
      {"smiles": "COC(=O)CCc1sc(Nc2ccc(Br)cc2)nc1-c1ccc(OC)cc1", "inhibition": "-10.8%"},
      {"smiles": "OCCC1CN(Cc2cccn2-c2nccs2)CCN1CCc1ccccc1", "note": "(stereo unspecified)", "inhibition": "-12.8%"},
      {"smiles": "Cc1nnsc1C(=O)N/N=C/c1cccc(C(F)(F)F)c1", "inhibition": "0.985%"},
      {"smiles": "CC(C)C1Nc2c(C(=O)O)cccc2C(Nc2ccccc2C(=O)O)C1(C)C", "note": "(stereo unspecified)", "inhibition": "-28%"},
      {"smiles": "COc1cc([C@H](Cc2ccccc2)NC(C)=O)oc(=O)c1", "inhibition": "-28.7%"},
      {"smiles": "Fc1ccccc1OCCCCn1cncn1", "inhibition": "-28.7% [at 20 µM]"},
      {"smiles": "Cc1ccc(N(C(=O)Cc2cccs2)C2C=CS(=O)(=O)C2)cc1Cl", "note": "(stereo unspecified)", "inhibition": "-2.17%"},
      {"smiles": "Cc1oc(-c2ccccc2Cl)[n+]([O-])c1C", "inhibition": "-9.84% [at 20 µM]"},
      {"smiles": "O=C1CCCc2nn(-c3ccccc3)nc21", "inhibition": "-13.3% [at 20 µM]"},
      {"smiles": "CSc1nnc(SCc2nc3sc(C(=O)O)c(C)c3c(=O)[nH]2)s1", "inhibition": "-6.65%"},
      {"smiles": "CC(C)(O)C#Cc1ncc(C(F)(F)F)cc1Cl", "inhibition": "-28.4%"},
      {"smiles": "COc1ccc(CCNc2cc(C)nc3c(-c4ccc(Cl)cc4)c(C)nn23)cc1OC", "inhibition": "9.61%"},
      {"smiles": "C=CCn1c(C(C)NC(=O)CC)nc2ccccc21", "note": "(stereo unspecified)", "inhibition": "-10.5% [at 20 µM]"},
      {"smiles": "S=c1[nH]nc(NCCc2ccccc2)s1", "inhibition": "-19.4%"},
      {"smiles": "CCCNS(=O)(=O)c1ccc(CCC(=O)N2CCCC2)cc1", "inhibition": "-15.5%"},
      {"smiles": "CCCC(=O)NC(C)C(c1cccs1)N1CCN(c2ccccc2)CC1", "note": "(stereo unspecified)", "inhibition": "25.4% [at 20 µM] (active)"},
      {"smiles": "O=C(CC1SCCNC1=O)Nc1ccc(Cl)c(Cl)c1", "note": "(stereo unspecified)", "inhibition": "-21.8%"},
      {"smiles": "O=C(/C=C/NNC(=O)c1cccc(Br)c1)c1ccccc1", "inhibition": "0.209% [at 20 µM]"},
      {"smiles": "CCOc1ccc(N2C(=O)/C(=C/c3ccc(C)o3)N(C)C2=S)cc1", "inhibition": "3.15%"},
      {"smiles": "COc1ccc(NC(=O)C(NC(C)=O)C(=O)NCc2ccccc2Cl)cc1", "note": "(stereo unspecified)", "inhibition": "-24.7% [at 20 µM]"},
      {"smiles": "O=C(O)/C(=C/c1cccnc1)NC(=O)c1ccccc1", "inhibition": "-17.1%"},
      {"smiles": "O=C(c1cccc([N+](=O)[O-])c1)N1CCN(C(=O)c2ccco2)CC1", "inhibition": "-10.7%"},
      {"smiles": "CC(C)NC(=O)C(=O)N/N=C/c1ccco1", "inhibition": "-9.76% [at 20 µM]"},
      {"smiles": "COC(=O)c1sc(NC(=S)NC(=O)c2ccc(C)cc2)nc1C", "inhibition": "-11.8%"},
      {"smiles": "O=C(/C=C/c1ccccc1)Nc1nnc(SCC(=O)c2ccc3ccccc3c2)s1", "inhibition": "-20.8%"},
      {"smiles": "O=C1C=C(c2ccc(Cl)cc2)C(=O)N1Nc1ccccc1", "inhibition": "-9.42% [at 20 µM]"},
      {"smiles": "CCOC(=O)c1nnn2c1nc(N1CCN(c3ccccc3)CC1)c1ccccc12", "inhibition": "-23.3%"},
      {"smiles": "CCC(=O)Nc1nc2ccccc2n1Cc1ccccc1C", "inhibition": "-19.3%"},
      {"smiles": "Cc1nc2ccccn2c1C(=O)NN=C1CCN(C)CC1", "inhibition": "-16.6%"},
      {"smiles": "COC(=O)C1=C(N)Oc2c(oc(CO)cc2=O)C1c1c(F)cccc1Cl", "note": "(stereo unspecified)", "inhibition": "-27.8%"},
      {"smiles": "COc1cccc(OCc2cc(/C=N/NC(=O)c3nc(Cl)c(Cl)c(N)c3Cl)ccc2OC)c1", "inhibition": "-20.2% [at 20 µM]"},
      {"smiles": "O=c1[nH][nH]c(C(F)(F)F)c1C=NCc1ccccc1Cl", "inhibition": "-7.43% [at 20 µM]"},
      {"smiles": "Cc1ccc(N(Cc2cc3ccccc3[nH]c2=O)C(=O)c2cccs2)cc1", "inhibition": "-16%"},
      {"smiles": "CCn1c(-c2cccnc2Cl)nc2cc(C)c(C)cc21", "inhibition": "-16.4%"},
      {"smiles": "Fc1ccc(COc2cccc(-c3n[nH]c(=S)o3)c2)cc1", "inhibition": "-11.9%"},
      {"smiles": "CCCc1c(C(=O)O)cnn1-c1ccc(Cl)cc1", "inhibition": "-33.8%"},
      {"smiles": "Cc1ccc(-n2nc3cc(C)c(NC(=O)c4cccnc4)cc3n2)cc1", "inhibition": "34.8% [at 20 µM] (active)"},
      {"smiles": "O=C(c1ccc(OC2CCN(C(=O)c3cccnc3)CC2)cc1)N1CCCCCC1", "inhibition": "-20.3%"},
      {"smiles": "Cc1ccc(/C=C/C(=O)O)cc1S(=O)(=O)N1CCC(Cc2ccccc2)CC1", "inhibition": "-29.9%"},
      {"smiles": "COc1ccc(NS(=O)(=O)c2ccc(Oc3c(C#N)cccc3C#N)cc2)cc1", "inhibition": "-15.9%"},
      {"smiles": "COC(=O)c1ccc(C(=O)OC)c(NC(=S)N2CCN(c3ccc(F)cc3)CC2)c1", "inhibition": "-22.8%"},
      {"smiles": "O=C(NC1CCN(Cc2ccccc2)CC1)c1cc(Br)c(Br)[nH]1", "inhibition": "-27.8%"},
      {"smiles": "Cn1c(SCC(=O)c2ccc(F)cc2)nnc1-c1ccccn1", "inhibition": "-22.4%"},
      {"smiles": "C=CCC(CC=C)(C(N)=O)c1ccccc1", "inhibition": "-29.7%"},
      {"smiles": "Cc1nc(CNS(=O)(=O)c2cc([N+](=O)[O-])ccc2C)cs1", "inhibition": "10.1%"},
      {"smiles": "CC(C)(C)c1nc2ccccc2c(=O)n1N1C(=O)c2ccccc2C1=O", "inhibition": "-15.6% [at 20 µM]"},
      {"smiles": "C=Cn1c(C(=O)O)ccc1-c1ccc(OC)cc1", "inhibition": "-9.46%"},
      {"smiles": "Cc1ccc(NC(=S)N(CCN(C)C)Cc2cccs2)cc1C", "inhibition": "-9.92%"},
      {"smiles": "C=CCOC(=O)C1=C(C)NC(C)=C(C(=O)OCC=C)C1c1cccs1", "inhibition": "-8.1% [at 20 µM]"},
      {"smiles": "Clc1ccc(C[n+]2cc(-c3ccccc3)n3c2CCC3)cc1", "inhibition": "-20.2%"},
      {"smiles": "CC1CN(S(=O)(=O)c2ccc(C(=O)NN3CCN(C)CC3)cc2)CC(C)O1", "note": "(stereo unspecified)", "inhibition": "-23.8%"},
      {"smiles": "CCC1C=C(c2ccccc2)C=CN=C1N(CC)CC", "note": "(stereo unspecified)", "inhibition": "-18.4%"},
      {"smiles": "CSc1nc(C)nc(C2CC2)c1C#N", "inhibition": "-16.6%"},
      {"smiles": "CCC(=O)N(Cc1cc2ccccc2[nH]c1=O)c1ccc(OC)cc1", "inhibition": "-11.6%"},
      {"smiles": "CCOC(=O)/C(=C\\c1ccc([N+](=O)[O-])cc1)C(=O)c1cc(C(C)=O)c(Nc2ccccc2)s1", "inhibition": "-2.4%"},
      {"smiles": "CNC(=O)c1[nH]cnc1C(=O)N[C@@H](CC(C)C)C(=O)OCc1ccccc1", "inhibition": "-29.8%"},
      {"smiles": "S=C(NN=C1CCN(Cc2ccccc2)CC1)NC1CCCCC1", "inhibition": "-25.8%"},
      {"smiles": "O=C(Nc1cccnc1)c1cc2cc(Br)ccc2oc1=O", "inhibition": "-18%"},
      {"smiles": "C=C(C)C1CC=C(C)/C(=N/NC(=O)CCCNc2cccc(C)c2)C1", "note": "(stereo unspecified)", "inhibition": "-8.06%"},
      {"smiles": "COc1ccc(/C=C/C(=O)c2ccc(NS(=O)(=O)c3ccc(C)cc3)cc2)cc1O", "inhibition": "-7.18%"},
      {"smiles": "COc1cc(C)c(S(=O)(=O)N2CCOCC2)c(C)c1C", "inhibition": "-15.3%"},
      {"smiles": "Cc1cc(OC(=O)c2ccccc2Cl)ccc1N1C(=O)CCC1=O", "inhibition": "-16%"},
      {"smiles": "C=CCOc1ccc(/C=N/NC(=O)C(C)Sc2ccccn2)cc1OCC", "note": "(stereo unspecified)", "inhibition": "-21.6%"},
      {"smiles": "Cc1cc(C(=O)N2CCC(C(=O)O)CC2)c(C(F)(F)F)o1", "inhibition": "-9.96%"},
      {"smiles": "CC(NC(=O)C(C)(C)C)C(c1cccs1)N1CCN(Cc2ccccc2)CC1", "note": "(stereo unspecified)", "inhibition": "-27.5%"},
      {"smiles": "O=C(NCc1cccnc1)Nc1cccc(NC(=O)NCc2cccnc2)c1F", "inhibition": "-13.7%"},
      {"smiles": "O=c1oc2ccccc2cc1-c1cn(-c2ccccc2)c(=S)[nH]1", "inhibition": "-34.3%"},
      {"smiles": "C[n+]1ccc(/C=C/c2c[nH]c3ccccc23)cc1", "inhibition": "3.06%"},
      {"smiles": "COc1ccccc1N1CCN(/N=C\\C(Br)=C\\c2ccccc2)CC1", "inhibition": "-19%"},
      {"smiles": "CC(C)C(O)C1CCN(Cc2nc(Cc3ccccc3Cl)no2)CC1", "note": "(stereo unspecified)", "inhibition": "-21.2%"},
      {"smiles": "COc1ccc(C2=NOC3(CC(=O)N(c4ccc(Cl)cc4)C3=O)C2)c(OC)c1", "note": "(stereo unspecified)", "inhibition": "-21.1% [at 20 µM]"},
      {"smiles": "O=C1CCCC(O)=C1C=NCCc1ccccc1", "inhibition": "-20.8%"},
      {"smiles": "C/C=C/C(=O)Nc1ccc(N2CCN(c3ccc(C(F)(F)F)cn3)CC2)nc1", "inhibition": "-27.8%"},
      {"smiles": "O=C(O)C1C2CC2CN1C(=O)c1ccc(Cl)cc1Cl", "note": "(stereo unspecified)", "inhibition": "-14.1%"},
      {"smiles": "Cc1nc2sc(C(c3ccco3)N3CCC4(CC3)OCCO4)c(O)n2n1", "note": "(stereo unspecified)", "inhibition": "-16.3% [at 20 µM]"},
      {"smiles": "CCCCc1ccc(NC(=S)N2CCCC(CO)C2)cc1", "note": "(stereo unspecified)", "inhibition": "-6.03%"},
      {"smiles": "Cc1cccc(-n2c(SCC(=O)Nc3cccc(S(=O)(=O)NC4=NCCCCC4)c3)nc3ccccc3c2=O)c1C", "inhibition": "-12.8%"},
      {"smiles": "NC(N)=Nc1nc2ccc(Br)cc2c(=O)[nH]1", "inhibition": "-13.8%"},
      {"smiles": "Cc1nn(C)cc1C(=O)Nc1ccccc1Br", "inhibition": "-17.2%"},
      {"smiles": "Cc1ccc(-n2nc3cc(Cl)c(NC(=O)c4ccco4)cc3n2)cc1", "inhibition": "-6.45% [at 20 µM]"},
      {"smiles": "O=C(Nc1cnn(Cc2ccc(Cl)cc2)c1)C1CCCC1", "inhibition": "-14.4% [at 20 µM]"},
      {"smiles": "CC1=NN(C(=O)Cc2ccc(C)cc2)C(O)(c2cccnc2)C1", "note": "(stereo unspecified)", "inhibition": "-14% [at 20 µM]"},
      {"smiles": "C=C(C)Cn1c(C)cc(C)c(S(=O)(=O)c2ccccc2C)c1=O", "inhibition": "5.86% [at 20 µM]"}
    ]}
  ]
}
